Bioassay records from PubChem BioAssay.
Pin1 inh – qHTS Assay to Find Inhibitors of Pin1; Potency, µM (top dose mostly 115 µM), for the others: top-dose activity, negative = inhibition, most hits filed as inhibitors; 390,000 tested, 0.009% active; Peptidyl-prolyl cis-trans isomerase NIMA-interacting 1 (Homo sapiens), Q13526; Pin1 FP peptide displacement, HiFluor488, 10 min; active = well fitted inhibition curve with a large enough effect in the polarisation, with a control signal flat, not every such curve was filed as active; inconclusive = small, poorly fitted or top-dose-only effect, or effect the other way, or a change in a side signal; inactive = no such curve, though single readings can be large or run the other way; the % refers to the polarisation; note: potency is the fitted concentration of half-maximal effect
PI4K2A block – qHTS for small molecular inhibitors of PI4K2A | Phosphatidylinositol 4-kinase type 2-alpha (Homo sapiens), Q9BTU6 | purified PI4K2A, ADP-Glo luminescence, 1 h; hits give low values | activity change, negative = inhibition, % at 76.9 µM | 420,000 tested, 0.13% active; in the data active = activity change below about -50%; inconclusive = mostly about -30% to -49%;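 note: -100% = wells without enzyme as full effect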
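ADP-Glo luminescence measured ADP generated by PI4K2A enzyme (4 ug/mL before mixing) with 1.2 mM PI substrate (pre-mix) and 300 microM ATP (pre-mix). Tris pH7.5 buffer with MgCl2, Triton X-100; 1 h reaction at ambient temperature.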
Tb PFK block – qHTS Assay to Find Inhibitors of T. brucei phosphofructokinase. ATP-dependent 6-phosphofructokinase (Trypanosoma brucei brucei), O15648. T. brucei PFK, ADP-Glo luminescence. Potency, µM (doses to about 57.5 µM), for inactives: at the highest dose activity, negative = inhibition, actives largely listed as inhibitors. 330,000 tested, 0.17% active;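 note: potency is the fitted concentration of half-maximal effect; 0% = uninhibited 1x PFK enzyme wells and -100% = no-enzyme wells; nearly all actives have a fitted effect of over 60% in size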
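Activity is normalized to no-enzyme wells (full inhibition) and 1.25 nM enzyme wells (no inhibition). Reaction: 0.5 mM F6P, 0.1 mM ATP, 45 min RT, ADP-Glo luminescence; concentration-response curves fitted and classed by quality.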
PI5P4K alpha inh – qHTS for Inhibitors of phosphatidylinositol 5-phosphate 4-kinase (PI5P4K) | PI5P4Kalpha enzyme, ADP-Glo luminescence, 60 min; hits give low values | 330,000 tested, 1.2% active | Phosphatidylinositol 5-phosphate 4-kinase type-2 alpha (Homo sapiens), P48426 | max response, % | AID 652105, 2013; active = max response of -50% or lower; inconclusive = between -30% and -50%; inactive = -30% or higher; note: value at the top dose of about 77 µM
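PI5P4Kalpha ADP-Glo assay; 5 microM ATP final; 60 min RT reaction; HEPES pH 7.4/EGTA/CHAPS, 5% DMSO; controls lacking substrate or enzyme; luminescent end-point.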
PGK inhibitor – qHTS Assay to Find Inhibitors of Phosphoglycerate Kinase; Phosphoglycerate kinase, glycosomal (Trypanosoma brucei brucei), P07378; PGK/GAPDH coupled, Kinase-Glo luminescence, 60 min; Potency, µM (titrated, usually from 57.5 µM), for the others: at the highest dose activity change, negative = inhibition, actives largely listed as inhibitors; 380,000 tested, 0.043% active; AID 602233, 2012; note: potency is the fitted concentration of half-maximal effect; nearly all actives have a fitted effect of over 60% in size
Target sequence (P07378 whole entry, looked up): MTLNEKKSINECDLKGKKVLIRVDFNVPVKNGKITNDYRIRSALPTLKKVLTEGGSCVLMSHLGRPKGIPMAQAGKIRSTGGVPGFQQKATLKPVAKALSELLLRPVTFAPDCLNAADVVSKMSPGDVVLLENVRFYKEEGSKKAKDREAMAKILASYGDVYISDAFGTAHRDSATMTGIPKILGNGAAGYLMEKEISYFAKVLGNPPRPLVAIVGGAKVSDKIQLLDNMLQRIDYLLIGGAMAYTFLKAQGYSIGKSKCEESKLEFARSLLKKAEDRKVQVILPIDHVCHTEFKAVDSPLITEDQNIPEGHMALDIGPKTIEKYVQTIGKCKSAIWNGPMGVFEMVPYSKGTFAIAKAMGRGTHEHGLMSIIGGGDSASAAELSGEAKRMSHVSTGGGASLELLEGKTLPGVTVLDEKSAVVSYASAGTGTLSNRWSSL
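Recombinant glycosomal PGK reaction used 1,3-bisphosphoglycerate generated in-well by GAPDH (100nM final) in 100mM TEA pH 7.6, 5mM MgCl2, 0.01% Tween-20. After 60 minutes at room temperature, ATP was read by Kinase-Glo Plus luminescence end-point.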
ADP-Glo interf – qHTS for Inhibitors of PI5P4K: ADP-Glo counter assay. shares compounds with PI5P4K alpha inh. ADP-Glo detection counter-screen, luciferase luminescence, no enzyme. Potency, µM (highest dose often 76.9 µM), for the others: top-dose activity change, negative = inhibition, actives largely listed as inhibitors. 1,100 tested, under 10 active. AID 743285, 2014
* marks the source's active call; other numbers are inactive results; i = inactive; ? = inconclusive; nt = no result shown. This excerpt belongs to a sample that is enriched for hits. Unless noted, calls come from the whole dose curve; as a rule, active = well fitted curve in the direction sought with a large enough effect; inconclusive = small, poorly fitted or top-dose-only effect, or another doubt; inactive = no such curve, though single readings can be large; an effect the other way counts as inactive or inconclusive. Unless noted, % is set by controls: 0 for no effect and ±100 for the full control effect.

SMILES	Pin1 inh	PI4K2A block	Tb PFK block	PI5P4K alpha inh	PGK inhibitor	ADP-Glo interf
CC1CCCCC1NC(=O)COC(=O)c1c2c(nc3ccccc13)/C(=C\c1ccco1)CC2 (stereo not given)	nt	-67*	nt	-74*	-19%	-3%
O=C(CSc1n[nH]c(-c2cccnc2)n1)OC1CCCCC1	-2%	1	3%	-66*	9%	-8%
Cc1cc(Br)cn2c(Cc3ccsc3)c(-c3ccco3)nc12	nt	-26	nt	-90*	nt	-2%
CC(C)(C)OC(=O)Cc1nnc(-c2nc3ccccc3[nH]2)s1	9%	nt	nt	nt	nt	nt
O=C(CCCl)NCc1ccccc1	nt	3	nt	nt	nt	nt
Cc1ccccc1Cn1cc(COC(=O)NCCc2c[nH]c3ccccc23)nn1	nt	-4	nt	nt	nt	nt
CN(C)c1cc(NC(=O)CNC(C)(C)C)c(O)c2c1C[C@@H]1C[C@H]3[C@H](N(C)C)C(=O)C(C(N)=O)=C(O)[C@@]3(O)C(=O)C1=C2O	nt	-8	nt	nt	nt	nt
COc1ccc(C2CC(=O)N3CN(C4CCCCC4)CSC3=C2C#N)cc1 (stereo not given)	-21%	-4	nt	nt	-6%	nt
O=c1oc2c(O)cccc2cc1-c1nc2ccccc2[nH]1	?	-8	-3%	?	-14%	-9%
CCOc1ccc(/C=C/C(=O)c2c(O)cc(C)oc2=O)cc1	?	-29	1%	-6	-11%	nt
CCCCCCCCNS(=O)(=O)CC1NCc2ccc(C)cc21 (stereo not given)	nt	2	nt	nt	nt	nt
CCC(=O)OCCNc1cc(SCCC(=O)OC)c2nonc2c1[N+](=O)[O-]	-2%	2	-6%	-7	-7%	nt
CCOC(=O)CSc1nc2sc(C)c(C)c2c(=O)[nH]1	5%	-3	1%	-4	-6%	nt
CCCn1nnc(NC(=O)/C=C/c2ccco2)n1	-1%	-6	1%	-16	-3%	nt
COc1ccc(S(=O)(=O)N2CCCC(C(=O)Nc3cccnc3)C2)cc1Cl (stereo not given)	-2%	5	1%	-50*	-6%	-6%
CCc1nnc(NC(=O)c2ccc(S(C)(=O)=O)cc2)s1	5%	-2	-3%	-53*	i	-1%
COC(=O)[C@]12CCCCC=C1N(Cc1cccc3ccccc13)C(=O)[C@H](CC(=O)NCc1ccc(C)o1)C2	nt	-2	nt	-52*	nt	2%
Cc1ccc(CNc2ncnc3ccc(-c4ccoc4C)cc23)o1	nt	-12	nt	nt	nt	0%
O=S(=O)(Nc1nccs1)c1cc(Cl)ccc1Cl	22%	7	2%	-51*	-2%	-1%
CC(C)(C)NC(=O)CSc1nc2scc(-c3ccccc3)c2c(=O)[nH]1	36%	-3	0%	0	i	nt
CC(C)OC(=O)c1c(NS(=O)(=O)c2ccccc2)sc2c1CCCC2	-2%	1	-5%	-63*	-1%	-1%
O=S1(=O)c2ccc(N3CCC[C@@H]3CO)cc2OCCCN1C1CC1	nt	-4	nt	nt	nt	nt
O=c1c2ccccc2[nH]c2ccc(O)cc12	nt	-5	-5%	-73*	-12%	-11%
CCn1c(=S)[nH]c2scc(-c3cccs3)c2c1=O	1%	-6	-3%	-53*	7%	3%
O=C(Nc1ccc(OC(F)(F)F)cc1)Nc1nc2ncccn2c1-c1ccc(C(F)(F)F)cc1	nt	8	nt	nt	nt	nt
CCN(CC)S(=O)(=O)c1ccc(C(=O)Nc2nnc(NC(=S)Nc3ccccc3)s2)cc1	20%	0	1%	-59*	0%	6%
O=c1oc2ccccc2cc1-c1csc(Nc2nc3ccc(F)cc3s2)n1	nt	nt	-3%	nt	nt	nt
